The whole screen tested about 350,000 compounds, of which about 7,000 (2%) were called active. This excerpt belongs to a sample that is enriched for actives. Values without a mark were called inactive. Cut-off read from the data, not from the text of the source: active = activation above about 40%; inconclusive = no clear call, values can overlap the other calls; inactive = below that.

This test is described as follows: Bmi1 luciferase reporter increase in mESCs, primary screen, esBAF inhibitor project, mouse ES cells, Bmi1 luciferase knock-in, single point (AID 602393).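 Note: 0% = median of the plate's neutral control wells and 100% = double that signal; a rise in the Bmi1 reporter signal indicates esBAF inhibition.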 To be noted: 24 h, at 12.5 µM, stronger effect = higher value, 100% = twice the neutral-well signal. For orientation: Reporter assays use an easily measured gene product as a stand-in for the process of interest.
For the molecule `Cc1csc(NC(=O)C2=COCCO2)n1`, the reporter increase is 39.3%. The same measure for `Cc1nn(-c2ccc([N+](=O)[O-])cc2)c(N)c1-c1ccccc1`: 49.1% (active); for `C[C@@H]1CN([C@H](C)CO)C(=O)c2cc(Br)cnc2O[C@@H]1CN(C)C(=O)C1CC1`: -3.93%; for `C[C@H](NC(=O)C[C@H]1C=C[C@@H](NC(=O)C2CCOCC2)[C@@H](CO)O1)c1ccccc1`: 1.15%. With `C[C@H](CO)N1C[C@H](C)[C@H](CN(C)C(=O)Nc2ccc(C(F)(F)F)cc2)Oc2ccc(NS(=O)(=O)c3ccccc3)cc2CC1=O`, the reporter increase is -4.41%.

As for `CC(=O)c1cccc(NC(=O)Nc2ccc(C)cc2)c1`, the reporter increase is 42.2% (active). The same measure for `COc1ccc(C(C)(O)c2nc(-c3ccc(C)c(C)c3)cs2)cc1` (stereo not drawn): -1.35%; for `COC(=O)c1cnc(Nc2cc(C)ccc2OC)c2ccccc12`: -2.74%. The same measure for `CCC(=O)N[C@H]1CC[C@@H](CC(=O)NCc2cc(F)cc(F)c2)O[C@@H]1CO`: 0.353%; for `O=C(C[C@@H]1CC[C@@H]2[C@H](COC[C@@H](O)CN2Cc2cc(F)cc(F)c2)O1)NCc1cccc(F)c1`: 4.76%. With `O=C(OCc1ccccc1F)c1ccc2c(c1)OCCO2`, the reporter increase is 58.2% (active). The same measure for `COCCNC(=O)COc1ccccc1C`: 0.533%; for `O=S(=O)(Nc1ccc2cn[nH]c2c1)c1ccccc1`: -0.15%; for `COCc1cn(CC[C@H]2CC[C@H](NC(=O)Cc3cccnc3)[C@H](CO)O2)nn1`: 1.37%. The same measure for `C[C@@H]1CN([C@@H](C)CO)C(=O)Cc2cc(NS(=O)(=O)c3ccc(F)cc3)ccc2O[C@@H]1CN(C)S(=O)(=O)c1cccs1`: 4.77%; for `CCCN(C)C[C@@H]1Oc2ncc(-c3cccc(C(=O)N(C)C)c3)cc2C(=O)N([C@H](C)CO)C[C@@H]1C`: -6.02%.

`COC(=O)c1ccc(Nc2ncnc3sccc23)cc1`: the reporter increase was 41.7% (active).

`C[C@H]1CN([C@@H](C)CO)C(=O)c2cc(Br)cnc2O[C@H]1CN(C)Cc1cccc(F)c1`: the reporter increase is -3.97%. The same measure for `C/C=C/c1ccc([C@H]2[C@@H](CO)N(C(C)=O)[C@H]2CN(C)S(C)(=O)=O)cc1`: -4.53%.

In the case of `Cc1noc(C)c1CCC(=O)N1CCCC(CO)(Cc2ccccc2)C1` (stereo not drawn), the reporter increase is 73.8% (active). The same measure for `COC(=O)CCc1sc(Nc2ccc(Br)cc2)nc1-c1ccc(OC)cc1`: 3.71%. For `C[C@@H]1CN([C@@H](C)CO)S(=O)(=O)c2ccc(-c3cncnc3)cc2O[C@@H]1CN(C)C(=O)C1CC1`, the reporter increase is -3.14%. As for `Cc1ccc(S(=O)(=O)NCC[C@@H]2CC[C@H](NC(=O)c3ccccn3)[C@H](CO)O2)cc1`, the figure is 1.61%; as for `CN(C)C(=O)c1cccc(-c2ccc3n(c2=O)C[C@H]2N[C@@H]3[C@@H](C(=O)NC3CCC3)[C@@H]2CO)c1`, -3.26%; as for `CCCC(=O)Nc1ccc2c(c1)C(=O)N(C)[C@H]1CC[C@@H](CC(=O)NCc3cccc(F)c3)O[C@H]1CO2`, 11.9%. As for `Fc1cccc(Cc2c(-c3cccc(Cl)c3)nc3ccc(Br)cn23)c1`, the figure is 57.3% (active); as for `O=C(Cn1nnc(-c2ccccc2)n1)NC(=O)NC1CCCC1`, -2.48%. Regarding `COC(=O)c1sc(NC(=O)c2csc3c2CCCC3)nc1C`, the reporter increase is 52.4% (active). As for `CCOC(=O)c1[nH]c(C)c(C(=O)OCC(=O)N2c3ccccc3CC2C)c1C` (stereo not drawn), the figure is -0.495%; as for `CO[C@@H]1CN(C)C(=O)c2cc(NC(=O)C3CCOCC3)ccc2OC[C@H](C)N(C)C[C@H]1C`, -1.27%; as for `C[C@@H](O)C#Cc1cnc2c(c1)C(=O)N([C@@H](C)CO)C[C@H](C)[C@H](CN(C)C(=O)c1ccccc1F)O2`, -1.43%. The same measure for `CO[C@H]1CN(C)C(=O)c2cc(NC(=O)c3cc(C)on3)ccc2OC[C@@H](C)N(C(C)=O)C[C@H]1C`: -1.52%. As for `COc1cccc(NC(=O)N(C)C[C@H]2Oc3ncc(C4=CCCCC4)cc3C(=O)N([C@H](C)CO)C[C@H]2C)c1`, the figure is 6.32%; as for `O=C(/C(=C/c1cccc(Cl)c1)c1nc2ccccc2[nH]1)c1ccccc1`, 98.1% (active); as for `C[C@H](CO)N1C[C@H](C)[C@@H](CN(C)C(=O)Nc2ccc3c(c2)OCO3)OCCCC[C@H](C)Oc2ccc(NC(=O)Nc3ccc(F)cc3)cc2C1=O`, 4.31%. `NS(=O)(=O)c1ccc(NS(=O)(=O)/C=C/c2ccccc2)cc1`: the reporter increase was -2.76%. As for `CNC(=O)c1csc(-c2ccccc2)n1`, the figure is 13.5%; as for `CN1C[C@H]2[C@@H](c3ccccc31)[C@@H](CO)N2C(=O)Nc1ccccc1`, 3.76%. Turning to `N/C(=N\OC(=O)/C=C/c1ccccc1)c1ccc(Br)cc1`, the reporter increase was 23.9% (active). Regarding `C[C@H]1CCCCO[C@@H](CN(C)Cc2ccc(C(=O)O)cc2)[C@@H](C)CN([C@@H](C)CO)C(=O)c2cc(NS(C)(=O)=O)ccc2O1`, the reporter increase was -4.29%. As for `CC(C)c1nc2cc(C(=O)NC(C)c3cnn(C)c3)ccc2o1` (stereo not drawn), the figure is 3.1%.

As to `Oc1ccccc1-c1cc(-c2ccc(Cl)cc2)n[nH]1`, the reporter increase is 21.6%. For the molecule `COc1ccc(C(O)c2nc(-c3ccc4c(c3)OCO4)cs2)cc1` (stereo not drawn), the reporter increase is 11.6%.

`O=C(COC(=O)c1ccc(F)cc1)NCCCc1ccccc1`: the reporter increase was -1.61%. The same measure for `C[C@@H]1CCCCO[C@H](CN(C)Cc2ccc(C(F)(F)F)cc2)[C@H](C)CN([C@@H](C)CO)C(=O)c2cc(N(C)C)ccc2O1`: 0.085%. `O=C(NC1CCCC1)c1cc(-c2ccccc2)on1`: the reporter increase was 18.8%. The same measure for `O=C(C[C@@H]1C=C[C@@H](NS(=O)(=O)c2ccccc2)[C@@H](CO)O1)NCc1ccccc1F`: -1.71%; for `O=C(CSc1nc2ccccc2[nH]1)c1cccs1`: 79.4% (active); for `O=C(CC(O)(C(F)(F)F)C(F)(F)F)Nc1ccc(Cl)c(Cl)c1`: -47.8%. The same measure for `COc1ccc(/C=C/C(=O)c2cc(Br)ccc(=O)c2O)cc1`: -9.92%; for `CN1C(=O)c2cc(NC(=O)c3ccc(Cl)cc3)ccc2OC[C@@H]2O[C@@H](CC(=O)O)CC[C@H]21`: 5.97%. The same measure for `COC(=O)c1ccc(/C=C/c2c(-c3ccc(OC)cc3)sc3ccccc23)cc1`: 0.121%; for `CC(C)(C)NC(=O)Cn1nnc(-c2ccccc2Cl)n1`: 56.6% (active); for `COc1ccc(NC(=O)N[C@H]2CC[C@@H](CCNS(=O)(=O)c3cccc(Cl)c3)O[C@H]2CO)cc1`: 1.55%.

As for `CCCN(C)C[C@H]1Oc2ncc(C#CC3CCCCC3)cc2C(=O)N([C@H](C)CO)C[C@@H]1C`, the reporter increase was -4.47%. As for `COc1cccc(C(=O)Nc2nnc(S(=O)(=O)N3CCOCC3)s2)c1`, the figure is 1.13%; as for `Fc1ccc2nc(Nc3nc4c(s3)CCCC4)sc2c1`, 28.9%. On to `Cn1c(=O)n(C)c2cc(C(=O)Nc3ccc(Br)cc3)ccc21`, for which the reporter increase is 6.69%. As for `Cn1c(CNc2nc(-c3ccccc3)cs2)nnc1SCC(=O)c1ccccc1`, the figure is 6.92%.

With `O=C(C[C@H]1C=C[C@@H](NC(=O)C2CC2)[C@H](CO)O1)NCC1CC1`, the reporter increase is -2.61%. The same measure for `C[C@@H]1CN([C@@H](C)CO)C(=O)c2cc(NC(=O)Nc3ccc4c(c3)OCO4)ccc2O[C@@H](C)CCCCO[C@@H]1CN(C)C(=O)Nc1ccc2c(c1)OCO2`: 64.3% (active); for `COc1ccc(CNC(=O)C[C@H]2CC[C@H](NC(=O)Nc3ccc4c(c3)OCO4)[C@H](CO)O2)cc1`: -2.93%. For `Cc1ccc(S(=O)(=O)N(C)C[C@@H]2OCCCC[C@@H](C)Oc3ccc(NC(=O)Nc4ccc(C(F)(F)F)cc4)cc3C(=O)N([C@@H](C)CO)C[C@@H]2C)cc1`, the reporter increase is 1.3%. In the case of `COc1ccc(NC(=O)N(C)C[C@@H]2OCCCC[C@H](C)Oc3ccc(NS(=O)(=O)c4c(C)noc4C)cc3C(=O)N([C@@H](C)CO)C[C@@H]2C)cc1`, the reporter increase is 10.5%. As for `CO[C@@H]1CN(C)C(=O)c2cc(NC(=O)Nc3ccc(F)cc3)ccc2OC[C@@H](C)NC[C@@H]1C`, the figure is -1.25%; as for `CNC[C@H]1Oc2cc(-c3cccnc3)ccc2S(=O)(=O)N([C@@H](C)CO)C[C@H]1C`, 3.67%.

As to `O=C(Nc1ccccc1)Nc1ccc2c(c1)[C@@H]1C[C@@H](CC(=O)N3CCCCC3)O[C@H](CO)[C@@H]1O2`, the reporter increase is -0.639%. The same measure for `O=C(Nc1ccccc1)N1CCN(C2c3ccccc3-c3ccccc32)CC1`: 4.83%; for `CCCC(=O)Nc1ccc2c(c1)C(=O)N(C)[C@@H]1CC[C@H](CC(=O)NCCN3CCCCC3)O[C@@H]1CO2`: 0.938%. As for `COc1ccc(-c2nnc(SCc3cccnc3)o2)cc1`, the figure is 52.4% (active). The same measure for `COc1cccc(C(=O)Nc2ccc3nc4n(c(=O)c3c2)CCCCC4)c1`: 38.2%; for `Cn1c(SCC(=O)Nc2nccs2)nnc1-c1cccnc1`: -5.27%; for `CC(C)c1ccc(NC(=O)Cn2ncc3ccccc32)cc1`: 61.7% (active). Regarding `COc1ccccc1-c1ccc2c(c1)[C@H]1[C@H](CCN1S(=O)(=O)c1ccccc1)[C@@H](CO)N2`, the reporter increase was -9.94%. As for `CCC(=O)Nc1ccc2c(c1)OC[C@H](C)N(Cc1ccccc1OC)C[C@@H](C)[C@@H](OC)CN(C)C2=O`, the figure is 4.11%; as for `C[C@@H]1CN([C@@H](C)CO)S(=O)(=O)c2ccc(C#Cc3cccnc3)cc2O[C@@H]1CN(C)C`, -4.81%. The same measure for `CSc1ccc(CNC(=O)c2ccc(NC(=O)C3=CSCCO3)cc2)cc1`: 15.9%; for `Cc1ccc(NC(=O)c2cc3ccccc3o2)cc1`: 52.9% (active).

For the origin of these results see PubChem BioAssay AID602393 (Broad Institute, 2012).
